The text below walks through data of PubChem BioAssay.

Activity calls are given as the source filed them.

The target of test [1] is Albumin (Bos taurus) (UniProt P02769). In words: bovine serum albumin binders on microarray, profiling panel, artefact control for SMM control protein annotation, biochemical, small-molecule microarray, Alexa647 label, 635/667 nm fluorescence (AID 1118).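 Also: score merges 667 nm emission intensity and signal-to-noise per printed compound spot.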 The settings on record: BSA-A647 binding, fluorescence 635 nm, higher = more signal.
Chain of Albumin (Bos taurus) (P02769 whole entry, looked up): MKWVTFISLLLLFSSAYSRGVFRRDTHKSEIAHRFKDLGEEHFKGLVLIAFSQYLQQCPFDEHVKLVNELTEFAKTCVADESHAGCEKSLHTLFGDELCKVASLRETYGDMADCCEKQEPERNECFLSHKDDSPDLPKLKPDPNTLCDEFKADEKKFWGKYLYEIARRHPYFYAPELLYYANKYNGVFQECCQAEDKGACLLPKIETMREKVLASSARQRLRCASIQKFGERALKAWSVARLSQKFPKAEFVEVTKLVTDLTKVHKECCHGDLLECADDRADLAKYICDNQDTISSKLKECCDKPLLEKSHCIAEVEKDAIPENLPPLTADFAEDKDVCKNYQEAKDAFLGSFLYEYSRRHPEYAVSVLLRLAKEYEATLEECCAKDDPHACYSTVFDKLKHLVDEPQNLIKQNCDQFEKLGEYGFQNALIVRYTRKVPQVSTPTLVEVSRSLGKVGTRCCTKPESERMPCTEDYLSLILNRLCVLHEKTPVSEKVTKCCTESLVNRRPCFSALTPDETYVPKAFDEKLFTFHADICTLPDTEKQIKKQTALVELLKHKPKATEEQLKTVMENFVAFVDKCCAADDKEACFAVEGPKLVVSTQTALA
Test [2] is described as follows: small-molecule microarray binders of probe aXIP, primary screen, biochemical, NeuroSMM set, 635/667 nm fluorescence (AID 1119).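 Also: probe is the protein aXip251-270 applied at 1 µg/mL to compound-printed slides; binding of probe to printed compounds measured as 667 nm fluorescence plus signal to noise.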 Conditions: higher = more signal, called active from +8 up or from −8 down.
The nature of test [3]: small-molecule binders of probe aNOTCH3, primary screen, biochemical, small-molecule microarray, 635/667 nm fluorescence (AID 1120).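 Also: probe is a biotin-tagged antibody raised against NOTCH3 rather than NOTCH3 protein; score merges spot fluorescence near 667 nm with spot signal to noise.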 Conditions: higher = more signal.
The nature of test [4]: small-molecule binders of probe aNOTCH2, primary screen, biochemical, small-molecule microarray, 635/667 nm fluorescence (AID 1121).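 Also: score merges feature fluorescence read at 667 nm with its signal to noise.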 Conditions: higher = more signal.
In test [5] the target is Carbonic anhydrase 2 (Homo sapiens) (UniProt P00918). In words: CAII small-molecule binders, profiling panel, biochemical, small-molecule microarray, Alexa647-labelled CAII (AID 1122). The settings on record: CAII-A647 binding fluorescence, higher = more signal.
The nature of test [6]: COS7 lysate on small-molecule microarray, probe aHis, 635 nm (AID 1123).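 Also: z-score combines 667nm fluorescence intensity with signal-to-noise per printed compound spot.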 The settings on record: COS7 cell lysate, fluorescence, higher = more signal.
Test [7] is described as follows: compound binding in COS7 lysate, probe aLAP1, primary screen, cell lysate, small-molecule microarray (AID 1124).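 Also: lysate comes from COS7 cells expressing LAP1 and is applied at 0.3 µg/mL; score merges spot fluorescence near 667 nm with signal-to-noise over triplicate slides.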 Conditions: probe aLAP1, fluorescence, higher = more signal.
In test [8] the test system is Sam68 (KHDRBS1). The experiment in a line: Sam68 small-molecule binders, primary screen, biochemical, small-molecule microarray, 635 nm fluorescence (AID 1125).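 Also: score merges 667 nm channel intensity with signal to noise over triplicate slides.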 Conditions: small-molecule microarray binding, higher = more signal.
Test [9] concerns Chordin-like protein 2 (CHRDL2). In words: CHRDL2 small-molecule binders, primary screen, biochemical, small-molecule microarray, 635 nm fluorescence (AID 1126).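 Also: printed compound slides probed with Chrdl2 protein at 4 µg/mL for 1 h at 4 C; score merges 667 nm emission intensity with signal to noise over three replicate slides.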 The settings on record: small-molecule microarray binding, fluorescence 635 nm; higher = more signal.
Test [10] has as its target Concanavalin-A (Canavalia ensiformis) (UniProt P02866). In words: ConA small-molecule binders, primary screen, artefact control for SMM control protein annotation, biochemical, small-molecule microarray, Alexa647 label, 635 nm (AID 1127).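 Also: z combines 667 nm emission intensity with signal-to-noise across three replicate slides.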 Conditions: ConA-A647 binding fluorescence, higher = more signal.
Test [11] is described as follows: anti-His antibody binders, primary screen, artefact control for SMM control protein annotation, biochemical, small-molecule microarray, 635 nm fluorescence (AID 1128).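 Also: score merges feature fluorescence with signal-to-noise for each printed compound spot.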 The settings on record: anti-His Alexa647 antibody binding, higher = more signal.
The test system of test [12] is Human papillomavirus type 1a E7 protein (residues 1-88). The experiment in a line: HPV1a E7 small-molecule binders, primary screen, biochemical, small-molecule microarray, residues 1-88, 635 nm (AID 1129). The settings on record: small-molecule microarray binding, fluorescence 635 nm; higher = more signal.
The target of test [13] is Focal adhesion kinase 1 (Homo sapiens) (UniProt Q05397). The experiment in a line: small-molecule microarray binders of FAK, primary screen, biochemical, 635/667 nm fluorescence, BSA, DTT (AID 1130).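 Also: composite of spot emission at 667 nm and signal to noise over triplicate slides.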 The settings on record: PTK2 binding, 635 nm fluorescence, higher = more signal.
Chain of Focal adhesion kinase 1 (Homo sapiens) (Q05397 whole entry, looked up): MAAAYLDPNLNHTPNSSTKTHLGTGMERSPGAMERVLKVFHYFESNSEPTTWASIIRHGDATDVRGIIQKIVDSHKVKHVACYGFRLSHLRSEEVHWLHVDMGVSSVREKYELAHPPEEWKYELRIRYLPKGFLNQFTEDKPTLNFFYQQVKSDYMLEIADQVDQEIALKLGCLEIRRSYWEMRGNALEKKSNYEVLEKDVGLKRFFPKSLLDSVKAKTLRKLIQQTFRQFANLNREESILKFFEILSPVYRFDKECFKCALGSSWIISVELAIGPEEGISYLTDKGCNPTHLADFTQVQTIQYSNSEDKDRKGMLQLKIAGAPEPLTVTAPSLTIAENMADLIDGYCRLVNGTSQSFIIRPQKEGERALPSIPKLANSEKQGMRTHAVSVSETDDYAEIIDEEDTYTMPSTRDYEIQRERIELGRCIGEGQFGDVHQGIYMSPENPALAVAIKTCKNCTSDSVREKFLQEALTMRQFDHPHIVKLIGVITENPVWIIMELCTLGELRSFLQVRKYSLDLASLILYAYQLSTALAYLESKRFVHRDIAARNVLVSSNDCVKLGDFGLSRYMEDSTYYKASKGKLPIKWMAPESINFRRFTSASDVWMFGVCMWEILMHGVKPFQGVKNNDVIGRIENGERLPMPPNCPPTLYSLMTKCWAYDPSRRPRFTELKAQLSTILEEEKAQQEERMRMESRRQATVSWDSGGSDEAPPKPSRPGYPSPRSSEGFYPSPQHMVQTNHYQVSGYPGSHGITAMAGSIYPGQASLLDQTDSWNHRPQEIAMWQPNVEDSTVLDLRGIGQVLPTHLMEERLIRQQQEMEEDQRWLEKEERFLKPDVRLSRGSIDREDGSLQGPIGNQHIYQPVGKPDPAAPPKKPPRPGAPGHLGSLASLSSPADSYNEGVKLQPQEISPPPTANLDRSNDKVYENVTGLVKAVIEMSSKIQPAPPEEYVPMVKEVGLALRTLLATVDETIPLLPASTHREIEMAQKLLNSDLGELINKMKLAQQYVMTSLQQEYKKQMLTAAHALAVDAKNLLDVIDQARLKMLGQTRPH
The subject of test [14] is Fibrinogen (Alexa647-labelled). In words: fibrinogen binders on compound microarrays, profiling panel, artefact control for SMM control-protein annotation, biochemical, small-molecule microarray, 635/667 nm fluorescence (AID 1131).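 Also: z-score merges 667 nm fluorescence with per-spot signal-to-noise over triplicate slides.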 Conditions: fibrinogen-A647 binding fluorescence, higher = more signal.
Test [15] deals with Follistatin (Homo sapiens) (UniProt P19883). In words: follistatin binders on small-molecule microarrays, primary screen, biochemical, small-molecule microarray, 635/667 nm fluorescence (AID 1132). The settings on record: FST binding, 635 nm fluorescence, higher = more signal.
Chain of Follistatin (Homo sapiens) (P19883 whole entry, looked up): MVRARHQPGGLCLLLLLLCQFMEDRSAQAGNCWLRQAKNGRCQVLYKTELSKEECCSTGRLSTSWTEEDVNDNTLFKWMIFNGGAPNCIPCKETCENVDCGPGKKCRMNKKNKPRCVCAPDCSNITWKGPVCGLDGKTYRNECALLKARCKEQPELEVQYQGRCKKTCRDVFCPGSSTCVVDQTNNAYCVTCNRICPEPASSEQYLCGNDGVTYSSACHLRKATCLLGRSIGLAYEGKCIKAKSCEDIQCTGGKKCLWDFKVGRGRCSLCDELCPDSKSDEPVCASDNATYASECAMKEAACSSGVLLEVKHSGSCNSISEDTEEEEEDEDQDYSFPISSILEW
The target in test [16] is Fibroblast growth factor 2 (Homo sapiens) (UniProt P09038). The experiment in a line: FGF2 binders on small-molecule microarrays, primary screen, biochemical, small-molecule microarray, 635/667 nm fluorescence (AID 1133). The settings on record: small-molecule microarray binding, FGF2, fluorescence 635/667; higher = more signal.
Chain of Fibroblast growth factor 2 (Homo sapiens) (P09038 whole entry, looked up): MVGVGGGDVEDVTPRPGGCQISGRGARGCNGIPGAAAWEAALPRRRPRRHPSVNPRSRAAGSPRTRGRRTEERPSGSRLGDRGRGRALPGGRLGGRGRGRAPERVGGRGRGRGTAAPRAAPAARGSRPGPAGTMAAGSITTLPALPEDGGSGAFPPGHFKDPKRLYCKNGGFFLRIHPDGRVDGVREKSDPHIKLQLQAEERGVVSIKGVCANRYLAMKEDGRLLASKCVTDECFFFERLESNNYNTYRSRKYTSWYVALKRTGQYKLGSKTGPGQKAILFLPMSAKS
Test [17] is described as follows: mitochondrial membrane potential change in A549 cells, profiling panel, cell-based, JC-1 fluorescence, basal, 24 h, 100 nL (AID 1138).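 Also: A549 lung adenocarcinoma cells under basal conditions with no added stimulus; test concentration not given here.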 Conditions: higher = more signal.
Test [18] relates to Lefty1. The experiment in a line: Lefty1 binders on small-molecule microarrays, primary screen, biochemical, small-molecule microarray, 635/667 nm fluorescence (AID 1139). The settings on record: small-molecule microarray binding, fluorescence 635/667; higher = more signal.
In test [19] the test system is wheat germ agglutinin (Triticum aestivum), Alexa647-labelled. In words: wheat germ agglutinin binders on compound microarrays, profiling panel, artefact control for SMM control-protein annotation, biochemical, small-molecule microarray, 635/667 nm fluorescence (AID 1140).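 Also: score merges 667 nm feature emission with signal to noise over triplicate slides.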 The settings on record: WGA-A647 binding, 635 nm fluorescence, higher = more signal.
The target in test [20] is Luciferin 4-monooxygenase (Photinus pyralis) (UniProt P08659). In words: firefly luciferase enzyme inhibitors, primary screen, biochemical, luminescence, purified enzyme, 2006 set (AID 1141).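 Also: cell-free assay with purified firefly luciferase at 100 ng per well in PBS; test concentration not given here.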 The settings on record: SteadyGlo luminescence, 30 min, higher = more signal, called active from +8 up or from −8 down.
Chain of Luciferin 4-monooxygenase (Photinus pyralis) (P08659 whole entry, looked up): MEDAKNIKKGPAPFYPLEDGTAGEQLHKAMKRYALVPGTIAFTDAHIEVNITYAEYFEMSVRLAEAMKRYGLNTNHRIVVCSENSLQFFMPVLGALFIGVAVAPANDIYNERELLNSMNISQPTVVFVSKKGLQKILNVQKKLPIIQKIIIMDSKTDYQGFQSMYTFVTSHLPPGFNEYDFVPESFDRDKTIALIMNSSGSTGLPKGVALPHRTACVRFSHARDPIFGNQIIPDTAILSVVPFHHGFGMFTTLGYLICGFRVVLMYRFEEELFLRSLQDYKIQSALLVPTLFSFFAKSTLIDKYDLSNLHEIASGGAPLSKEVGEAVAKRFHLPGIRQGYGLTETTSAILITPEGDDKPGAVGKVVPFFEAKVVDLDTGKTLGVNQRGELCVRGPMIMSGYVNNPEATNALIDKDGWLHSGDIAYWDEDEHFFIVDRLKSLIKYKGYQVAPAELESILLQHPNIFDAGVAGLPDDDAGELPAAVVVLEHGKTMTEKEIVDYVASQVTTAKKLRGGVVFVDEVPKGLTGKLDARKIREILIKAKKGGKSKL

Chain of Concanavalin-A (Canavalia ensiformis) (P02866 whole entry, looked up): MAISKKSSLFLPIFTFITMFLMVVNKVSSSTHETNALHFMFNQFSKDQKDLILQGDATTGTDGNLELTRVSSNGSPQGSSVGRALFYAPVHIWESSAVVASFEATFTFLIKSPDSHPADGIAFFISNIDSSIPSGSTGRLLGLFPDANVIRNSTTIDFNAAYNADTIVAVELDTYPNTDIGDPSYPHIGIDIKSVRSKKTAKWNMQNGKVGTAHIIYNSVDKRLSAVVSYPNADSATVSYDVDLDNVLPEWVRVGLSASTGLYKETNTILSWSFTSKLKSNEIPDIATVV

On to `CCCC[C@H]1OB(O)C[C@H]2C1=C(COC)C[C@H]1C(=O)N(C)C(=O)[C@H]12`, for which the composite z-score was -0.126 in test [1]; -0.0328 in test [3]; -0.201 in test [4]; 0.39 in test [5]; 0.502 in test [6]; 0.0459 in test [7]. For the same compound, the composite z-score was 0.462 in [8]; 0.245 in [9]; 0.744 in [10]; 0.415 in [11]; -0.292 in test [12]; 0.18 in test [13]. For the same compound, the composite z-score came to 0.144 in test [14]; 0.824 in test [15]; 0.846 in test [16]; 0.896 in test [18]; 0.631 in [19]. Besides, in test [2], the composite Z-score is -0.618 (inactive). The z-score in test [17] was 0.145; in [20] it was -0.656 (inactive).
As to `COC(=O)[C@]1(CCC(=O)OC(C)(C)C)N=C(c2ccc(OCCCO)cc2)O[C@@H]1c1ccccc1CN=[N+]=[N-]`, the composite z-score in test [1] was -0.325; in [3], -0.0284; in [4] it was 0.0059; in [5], 0.675; in test [6], 1.72; in test [7] it was -0.46. In addition, the composite z-score in test [8] was 0.866; in [9], -1.04; in [10], 0.779; in test [11], 0.0121; in test [12] it was 1.06; in test [13], 0.348. Further, the composite z-score was 0.666 in [14]; 1.13 in test [15]; 0.283 in [16]; -0.477 in test [18]; 0.095 in [19]. Also, in [2], the composite Z-score was -1.26 (inactive). Moreover, the z-score in test [17] is -0.208; in test [20] it was -0.76 (inactive).
For the compound `[N-]=[N+]=NCc1ccccc1[C@@H]1OC(c2ccc(OCCCO)cc2)=N[C@]1(Cc1ccccc1)C(=O)NCC(O)CO` (stereo not given in full), the composite z-score in [1] is 1.05; in test [3], 0.271; in test [4], 0.109; in [5] it was 0.546; in test [6] it was 3.09; in test [7], 1.18. In addition, the composite z-score in test [8] is 1.22; in test [9], -0.549; in test [10] it was 0.306; in test [11] it was 1.9; in [12] it was 1.19; in [13] it was 0.443. The composite z-score in [14] is 0.958; in test [15], 0.973; in test [16], 1.52; in test [18], -1.3; in test [19], 0.718. Moreover, the composite Z-score in [2] was 1.57 (inactive). In addition, the z-score was 0.529 in test [17] and -0.0075 (inactive) in [20].
Regarding `COc1ccc(C(=O)Nc2ccc(CN3C(=O)[C@]4(O[C@H](CCO)[C@@H]([Si](C)(C)c5ccc(OC)cc5)[C@@H]4C)c4ccccc43)cc2)cc1`, the composite z-score was 0.357 in test [1]; 0.149 in test [3]; -0.0891 in [4]; 0.283 in test [5]; 0.417 in test [6]; -0.337 in test [7]. Also, the composite z-score in test [8] is 1.22; in test [9], 0.531; in test [10] it was 1.09; in test [11], 0.215; in test [12] it was 1.06; in [13], 0.246. In addition, the composite z-score is 0.599 in test [14]; 0.995 in test [15]; 0.894 in [16]; 1.36 in [18]; 0.526 in test [19]. In addition, the composite Z-score in test [2] was 0.377 (inactive). Further, the figures for the z-score in test [17] and in [20] were -1.41 and 0.362 (inactive), respectively.
Regarding `COC(=O)C(CC#Cc1ccc2c(c1)[C@]1(C(=O)N2)[C@H](c2ccc(OCCO)cc2)N2[C@H](c3ccccc3)[C@H](c3ccccc3)OC(=O)[C@H]2[C@@H]1C(=O)N1CCc2cc(OC)c(OC)cc2C1)C(=O)OC`, the composite z-score in test [1] is 0.863; in test [3] it was 0.407; in test [4], -0.0326; in test [5] it was 0.542; in [6], 2.04; in [7] it was 0.397. The composite z-score in test [8] turned out to be 1.31; in [9], 0.547; in [10] it was 1.15; in test [11] it was 0.857; in test [12], 1.2; in test [13], 0.343. In addition, the composite z-score in test [14] came out at 1; in test [15] it was 1.41; in test [16], 1.57; in test [18] it was 1.36; in test [19] it was 0.423. Also, the composite Z-score in [2] is -0.527 (inactive). Further, the results for the z-score in test [17] and in test [20] were -1.26 and -0.465 (inactive), respectively.
